Hits are enriched below; roughly 1.3% of the tested compounds scored in any of these assays.
TRPV1 PAM – enhances activation of the human vanilloid receptor TRPV1; potentiation, % at 8.33 µM; 320,000 compounds, 0.02% hits; Q8NER1; TRPV1-expressing cells, Fluo-8 calcium influx, capsaicin EC20 potentiation; in the data active means potentiation above about 80%; inconclusive means between about 30% and that limit; further: 0% is about no effect
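Fluo-8 calcium influx in TRPV1-expressing cells, kinetic read (ex 480/em 520 nm). Compound added and read 3 min for agonist activity, followed by capsaicin at EC20 final and 2 min further read for enhancement.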
KCNH2 WT inh – KCNH2 (human, wildtype) channel inhibition | Q12809 | U2OS, BacMam KCNH2, thallium flux FluxOr; hits give low values | activity change, % at 1.84 µM | 340,000 compounds, 0.37% hits | AID 720551;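 active means maximum activity change below -70%; inconclusive means maximum activity change between -70% and -50%; inactive means maximum activity change above -50%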; further: on the % scale 0 is the no-effect control and ±100 the full control effect
Target sequence (Q12809 whole entry, looked up): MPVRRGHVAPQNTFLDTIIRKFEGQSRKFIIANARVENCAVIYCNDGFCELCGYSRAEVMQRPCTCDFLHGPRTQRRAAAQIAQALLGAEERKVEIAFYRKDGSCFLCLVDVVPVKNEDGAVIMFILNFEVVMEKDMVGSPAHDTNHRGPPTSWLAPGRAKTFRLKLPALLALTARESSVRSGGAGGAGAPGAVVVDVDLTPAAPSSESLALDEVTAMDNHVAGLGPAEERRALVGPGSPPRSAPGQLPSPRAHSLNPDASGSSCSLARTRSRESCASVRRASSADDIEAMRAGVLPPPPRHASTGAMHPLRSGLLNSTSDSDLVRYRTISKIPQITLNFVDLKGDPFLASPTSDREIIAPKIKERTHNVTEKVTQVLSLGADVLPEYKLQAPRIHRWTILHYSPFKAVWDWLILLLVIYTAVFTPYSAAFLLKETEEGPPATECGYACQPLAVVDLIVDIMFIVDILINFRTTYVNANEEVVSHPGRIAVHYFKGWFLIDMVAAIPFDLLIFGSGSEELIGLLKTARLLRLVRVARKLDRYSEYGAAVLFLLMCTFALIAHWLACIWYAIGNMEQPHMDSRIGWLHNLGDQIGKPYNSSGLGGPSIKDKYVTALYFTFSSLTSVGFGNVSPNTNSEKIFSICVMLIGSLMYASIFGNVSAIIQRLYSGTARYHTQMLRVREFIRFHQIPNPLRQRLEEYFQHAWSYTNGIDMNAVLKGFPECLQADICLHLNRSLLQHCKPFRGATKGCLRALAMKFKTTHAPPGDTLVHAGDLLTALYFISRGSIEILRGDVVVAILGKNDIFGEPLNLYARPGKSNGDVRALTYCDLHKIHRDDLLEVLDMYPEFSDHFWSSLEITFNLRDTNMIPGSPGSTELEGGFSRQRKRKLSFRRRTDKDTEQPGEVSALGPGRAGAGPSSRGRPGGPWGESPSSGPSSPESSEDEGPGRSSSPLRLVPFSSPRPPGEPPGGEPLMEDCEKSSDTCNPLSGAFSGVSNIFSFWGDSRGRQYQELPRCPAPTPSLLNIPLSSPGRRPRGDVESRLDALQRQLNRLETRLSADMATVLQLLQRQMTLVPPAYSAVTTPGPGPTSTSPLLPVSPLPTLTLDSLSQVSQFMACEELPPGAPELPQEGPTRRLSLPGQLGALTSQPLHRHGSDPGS
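U2OS cells transduced with wild-type KCNH2 virus are loaded with FluxOr dye for 45 min, and thallium flux is measured in kinetic reads before and after stimulation buffer. Rate constants are normalized to DMSO controls.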
KCNH2 3.1 inh – blocks the human KCNH2 3.1 channel isoform; activity change, % (tested at about 1.8 µM); AID 720553; 340,000 compounds, 0.95% hits; U2OS KCNH2 3.1, thallium flux FluxOr; hits give low values;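 active means maximum activity change below -70%; inconclusive means maximum activity change from -70% to -50%; inactive means maximum activity change above -50%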;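 further: thallium influx rate constant from kinetic fluorescence after stimulation buffer; on the % scale 0 is the no-effect control and ±100 the full control effect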
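Measured as rate of thallium-driven FluxOr signal in transduced U2OS cells carrying the 3.1 channel, read kinetically for 2 min upon stimulation; values are rate constants scaled to DMSO control wells.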
TRPV1 ag – human TRPV1 agonism. Q8NER1. TRPV1-expressing cells, Fluo-8 calcium influx, agonist mode. activation, % at 8.33 µM. 320,000 compounds, 0.19% hits. AID 540275; in the data active means activation above about 80%; inconclusive means between about 30% and that limit; further: 0% is about no effect
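Cells expressing TRPV1 were dye-loaded with Fluo-8 and read kinetically: 10 s baseline, 3 min after compound (agonist portion), then 2 min after EC20 capsaicin (allosteric enhancer portion). Calcium-bound dye fluorescence at 480/520 nm.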
TRPML1 inh – human mucolipin-1 channel inhibition; 390,000 compounds, 0.02% hits; activity change, negative = inhibition, % (concentration not given with the values); TRPML1-inducible cells, Ca2+ dye fluorescence, FDSS; hits give low values; inhibition of EC80 agonist-evoked calcium signal; in the data active means activity change below about -50%; inconclusive means between about -30% and that limit;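 further: stimulus is agonist 54-4 at its EC80 concentration; on the % scale 0 is the no-effect control and ±100 the full control effect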
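Calcium fluorescence in TRPML1-DL cells induced overnight with Tet: a 110 s read after compound pin addition, then a 110 s antagonist read after challenge with 54-4 at 4 uM final (EC80).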
TRPML1 ag – activates the human TRPML1 channel. AID 624414. TRPML1-expressing cells, Ca2+ dye fluorescence, FDSS. 410,000 compounds, 0.12% hits. Q9GZU1. activation, % (concentration not given with the values); in the data active means activation above about 50%; inconclusive means mostly about 30% to 49%; further: 0% is about no effect
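Tet-induced TRPML1-DL cells, 1,500 per well, cultured overnight, were loaded with a no-wash Ca2+ dye for 45–90 min. Calcium fluorescence was recorded on the FDSS for 110 s after compound addition, before the EC80 agonist (4 uM 54-4) was added.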
An asterisk follows results filed as active; ? = inconclusive; · = no result given.

SMILES	TRPV1 PAM	KCNH2 WT inh	KCNH2 3.1 inh	TRPV1 ag	TRPML1 inh	TRPML1 ag
CCOC(=O)[C@H]1[C@H]2COc3ccc(OC)cc3[C@@H]2N2C(=O)c3ccc(Cl)cc3NC(=O)[C@@]12C	?	-0.4	-12.4	90.2*	37.7	-0.2
O=C1CC(c2ccccc2)(c2ccccc2)c2ccccc21	·	-95.1*	-102.7*	·	-0.3	1.6
CCN1CCN(c2cc(C)c3cc(NC(=S)N(C)Cc4ccccc4)ccc3n2)CC1	-0.7	-7.3	-70.1*	3.8	14.5	0.1
CN(C)c1ccc(/C=C/c2ccnc3ccc(O)cc23)cc1	·	·	·	·	·	5.9
CCCN1CCN(C(=O)Cn2cnc3ccc(S(=O)(=O)N4CCC(C)CC4)cc3c2=O)CC1	-0.6	-1.5	-85.3*	1.4	-4.8	-0.2
CCCCc1nn2c(=O)cc(COC(=O)c3cccc(NC(=O)CCc4ccccc4)c3)nc2s1	·	·	·	·	-13.6	-0.8
Cc1cccn2c(=O)c3cc(C(=O)NCc4ccccc4)c(=N)n(CCOCCO)c3nc12	·	·	·	·	1.4	-1.0
CC(C)(C)c1cc(CCC(=O)Nc2ccncc2)cc(C(C)(C)C)c1O	·	-20.0	-8.8	·	5.8	-0.1
Nc1ccc2nc3c(=O)n(C4CCCCC4)c(=O)[nH]c3nc2c1	-9.9	-7.2	-3.8	?	-10.1	80.0*
Cc1ccc(NC(=O)/C(Cl)=C\c2ccccc2)cc1	-1.7	-4.6	5.6	-0.5	52.2	2.7
O=C(NCCc1ccccc1)c1ccc(-c2ccccc2C(F)(F)F)o1	-6.7	1.1	-213.8*	18.7	2.9	1.4
COc1ccc(-c2c(C)c3ccc(O)c(CN4CCC(C)CC4)c3oc2=O)cc1OC	·	·	·	·	-17.5	-0.8
COc1cc(C2NC(=O)NC(O)(C(F)(F)F)C2C(C)=O)cc(OC)c1OC (configuration not stated)	15.1	-185.6*	-3.4	-3.8	15.2	0.1
Cc1ccc(C)c(OCC(=O)NCC(C)(C)N2CCOCC2)c1	3.3	10.1	-13.2	0.4	-6.0	0.1
O=[N+]([O-])c1ccc(OCCCCN2CCc3ccccc3C2)cc1	-3.5	-16.0	-71.3*	1.4	25.8	-0.5
COc1ccc(CCN(C)CCCN2CC(c3ccccc3)CC2=O)cc1OC (configuration not stated)	22.5	5.4	-88.2*	-5.7	-16.2	2.7
O=C(Nc1cccc(-c2cccc(Cl)c2)c1)C1CCN(Cc2ccccn2)CC1	-11.5	?	-72.2*	20.0	-4.9	0.9
CCOc1cc(CNCc2ccccc2)ccc1OCc1ccc(Cl)cc1	1.5	35.9	-3.4	22.8	-1.1	-0.3
CCOC(=O)c1c(NC(=O)c2cc3nc(-c4ccccc4)cc(C(F)(F)F)n3n2)sc2c1CCC(C)C2 (configuration not stated)	·	·	·	·	13.8	-0.1
Cc1ccc(NC(=O)N2CCc3ccccc3C2)cc1	-5.5	-5.8	-10.6	?	-0.6	0.2
CC(=O)Nc1ccc(S(=O)(=O)N2CCN(c3nc(NC4CCCC4)c4ccccc4n3)CC2)cc1	-2.5	-89.7*	-86.0*	0.0	-9.6	0.1
COc1ccc(CNCCC(c2ccc(F)cc2)c2ccc(OC)cc2)cc1 (configuration not stated)	-14.7	-132.5*	-87.3*	1.1	54.3	4.4
COc1ccc(-n2nc3c(c2NC(=O)CC(C)C)CS(=O)C3)cc1 (configuration not stated)	2.6	-11.5	-6.5	1.1	-13.9	-0.8
CC(C)Cn1c(N)c(C(=O)CSc2nc3ccccc3n2C)c(=O)n(C)c1=O	-1.6	21.6	-15.0	0.0	-8.7	-0.3
COc1cc(OC)c(C(=O)/C=C/c2ccc(OCc3ccccc3)c(OC)c2)c(OC)c1	-2.1	19.4	-11.9	-3.7	10.8	-0.7
SMILES	TRPV1 PAM	KCNH2 WT inh	KCNH2 3.1 inh	TRPV1 ag	TRPML1 inh	TRPML1 ag
COc1ccc(CNCCc2ccc(Cl)cc2)cc1OCc1ccccc1	6.9	-2.2	-70.8*	-0.3	24.0	-0.1
CC(=O)/C(=N/Nc1ccccc1)Sc1nnc(CCc2ccccc2)n1-c1ccccc1	-19.2	-6.1	-90.2*	0.6	24.2	2.6
Cc1ccccc1C(=O)OCc1nnc(-c2ccc(Cl)cc2)o1	7.8	-1.6	-76.7*	1.1	-10.9	0.0
CC(C)NC(=O)c1ccccc1N(Cc1ccccc1)S(C)(=O)=O	-19.6	-25.0	-75.4*	0.5	87.6	-0.6
NNC(=O)C1=NOC2COC3(CCN(c4ncccn4)CC3)OCC12 (configuration not stated)	1.7	1.9	7.5	-1.8	-21.1	0.4
COc1ccc(/C=N\NC(=O)c2cc(O)c(O)c(O)c2)cc1CN1CCN(c2ccc(F)cc2)CC1	-5.7	-5.6	-13.0	-0.3	8.8	0.3
COc1cccc(NC(=O)c2ccc(S(=O)(=O)N3CCCC3)cc2)c1	-3.3	12.6	-16.0	27.3	-3.1	0.0
Cc1ccc(S(=O)(=O)CCC(=O)N2CCN(c3ccc([N+](=O)[O-])cc3)CC2)cc1	-3.8	-36.6	-77.2*	2.0	4.0	-1.1
COc1ccc(-c2nc(Cn3c(SCc4cccc(F)c4)nc4ccncc43)c(C)o2)cc1OC	27.7	-0.9	-107.1*	8.2	-0.5	-0.2
Cc1cc(C)cc(NC(=O)CCN2C(=O)c3ccccc3Sc3ncccc32)c1	·	·	·	·	-22.9	-0.4
COc1ccc(-c2oc3ccccc3c(=O)c2OC(=O)c2ccc(C)cc2)cc1	?	10.6	-8.7	-13.2	-3.0	1.1
Cc1ccc(NC(=O)c2cc3c(s2)CCCC3)cc1	-12.2	1.6	4.5	83.7*	0.3	0.8
CCN(CC)Cc1c(C(=O)N/N=C/c2cccnc2)nnn1-c1nonc1N	-15.3	-3.7	22.6	-4.6	4.7	0.0
CN(C)c1ccc(N=Cc2ccncc2)cc1	·	·	·	·	·	-0.8
O=C(Nc1cccc(S(=O)(=O)N2CCCCC2)c1)C1CCC1	-19.0	88.2	-91.7*	29.9	33.6	-0.8
O=S(=O)(c1ccc(Cl)cc1)c1nc(-c2cccs2)oc1SCc1ccccc1F	·	·	·	·	-11.1	0.1
CCO/C=C/C(O)(CNC(=O)c1ccc(C(C)(C)C)cc1)C(F)(F)F (configuration not stated)	-1.9	5.6	-72.3*	-0.2	10.1	1.3
Cc1ccccc1C1c2[nH]c3ccccc3c2C[C@H]2C(=O)N(C3CCN(Cc4ccccc4)CC3)CC(=O)N12 (some centres not stated)	8.0	·	·	-2.9	·	·

Bioassay records as filed in PubChem.
